Assay outcomes (PubChem BioAssay)
TSHR antagonist = human thyrotropin receptor antagonism; TSHR-expressing cells, TSH-stimulated cAMP HTRF, 2 h; hits give low values; P16473; 330,000 tested, 0.2% active; AID 504810; activity change, negative = inhibition, % at 11.5 µM;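 active = activity change below a set negative limit, meaning inhibition stronger than a set level, cut at about -70% in these data; inconclusive = activity change between two set negative limits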
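Antagonism was scored as loss of TSH-driven cAMP in TSHR cells, stimulated with 4nM TSH (EC80) for 2 hours at 37 deg C and detected by homogeneous HTRF competition immunoassay.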
B2AR arrestin = beta2AR (human) beta-arrestin recruitment activity. P07550. beta-arrestin recruitment to beta2AR, cell-based reporter. Potency, µM (titrated, usually from 46.1 µM), actives largely listed as activators. 330,000 tested, 0.02% active. AID 492947; also: nearly all actives have a fitted effect of over 65% in size
Target sequence (P07550 whole entry, looked up): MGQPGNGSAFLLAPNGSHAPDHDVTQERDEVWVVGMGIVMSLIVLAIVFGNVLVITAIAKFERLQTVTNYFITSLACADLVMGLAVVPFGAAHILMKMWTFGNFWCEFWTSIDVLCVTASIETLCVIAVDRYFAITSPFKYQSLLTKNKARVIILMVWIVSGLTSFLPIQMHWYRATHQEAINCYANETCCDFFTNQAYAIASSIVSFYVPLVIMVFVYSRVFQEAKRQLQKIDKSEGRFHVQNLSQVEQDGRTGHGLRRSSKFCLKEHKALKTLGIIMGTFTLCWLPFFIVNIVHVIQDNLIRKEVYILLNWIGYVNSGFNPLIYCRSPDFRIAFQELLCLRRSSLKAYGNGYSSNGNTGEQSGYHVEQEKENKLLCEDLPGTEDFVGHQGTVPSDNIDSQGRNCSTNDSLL
RORgamma inh = ROR gamma (mouse) transcription inhibition | 310,000 tested, 5.4% active | P51450 | Potency, µM (titrated, usually from 53.6 µM), most hits filed as inhibitors | Drosophila S2 Gal4-RORgamma UAS-luciferase reporter, 20 h; also: nearly all actives have a fitted effect of over 60% in size
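A Gal4/UAS one-hybrid system in insect cells: metallothionein-promoter Gal4–ROR gamma fusion plus Photinus luciferase reporter. Copper sulfate 700 uM final, 20 hr ambient incubation, luminescent detection after 10 min with reagent.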
ELG1 repair inh = ELG1-dependent DNA repair inhibition | Potency, µM (highest dose often 46.1 µM), most hits filed as inhibitors | 330,000 tested, 2.3% active | HEK293T ELG1-luciferase reporter, luminescence, 16 h; DNA damage induced by 5-fluorouridine | AID 504467; also: nearly all actives have a fitted effect of over 55% in size
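DMSO vehicle served as the neutral condition. Each well held 2,000 cells given 5-fluorouridine plus compound; after 16 hr at 37 °C/5% CO2, ONE-Glo was added and luciferase measured 30 min later.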
Gal4-VP16 FLuc = inhibits Gal4-VP16 luciferase reporter, ROR gamma counter-screen; Drosophila S2 Gal4-VP16 UAS-luciferase, luminescence, 20 h; Potency, µM (doses to about 53.6 µM), actives largely listed as inhibitors; 310,000 tested, 3.5% active; AID 2546;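 also: Gal4-VP16 expression switched on by copper sulfate through the metallothionein promoter; nearly all actives have a fitted effect of over 50% in size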
Of the large screens only hits and unclear results are named; the others gave an inactive call. Sampled rows, rich in hits. Any-hit rate of the full collection: about 7.5%. Unless noted, calls follow the shape of the dose curve; as a rule, active = well fitted curve in the direction sought with a large enough effect; inconclusive = small, poorly fitted or top-dose-only effect, or another doubt; inactive = no such curve, though single readings can be large; an effect the other way counts as inactive or inconclusive.

Cc1cccc(NC(=O)c2nc[nH]c2C(=O)N[C@@H](C)C(=O)OCc2ccccc2)c1	RORgamma inh 8.91µM, Gal4-VP16 FLuc 12.6µM
COc1cc(/C=C/C(=O)CC(=O)/C=C/c2ccc(O)c(OC)c2)ccc1O	RORgamma inh 11µM, ELG1 repair inh inconclusive, Gal4-VP16 FLuc 16µM
CCOC(=O)/C(C#N)=C\c1cn(C)c2ccccc12	ELG1 repair inh 5.8µM
COc1ccccc1-n1cc(-c2ccc(Cl)cc2)[nH]c1=O	none
Cn1c(=O)c(-c2ccccc2)nc2cnc(N3CCOCC3)nc21	none (no result: TSHR antagonist, B2AR arrestin, ELG1 repair inh)
Nc1nonc1-n1nnc(C(=O)N/N=C/c2cccs2)c1-c1ccc2c(c1)OCO2	RORgamma inh 7.94µM, Gal4-VP16 FLuc 10µM
COC(=O)c1ccc(C(=O)OC)c(-n2c(=O)c3ccccc3c3ccccc3c2=O)c1	RORgamma inh 10µM, ELG1 repair inh inconclusive, Gal4-VP16 FLuc inconclusive
COc1ccc(NC(=O)n2ncc3c(C)cccc32)cc1	RORgamma inh inconclusive, ELG1 repair inh inconclusive, Gal4-VP16 FLuc 2.51µM
CCC1=C2CC[C@H]3C(=O)NC(=O)[C@H]3[C@H]2[C@@]2(C)C(=NCC3CC3)OC(=O)N2C1=O	none (no result: TSHR antagonist, B2AR arrestin, ELG1 repair inh)
CC(=O)N[C@@H](CCCNC(=N)N)C(=O)N[C@H](CC1CCCCC1)C(=O)N[C@@H]1CCC2SC[C@@H](C(=O)N[C@H](CCCNC(=N)N)C(=O)N[C@H](Cc3ccc(Cl)cc3)C(N)=O)N2C1=O (stereo partly specified)	none (no result: TSHR antagonist, B2AR arrestin, ELG1 repair inh)
CC(C)(C)c1cc(Cl)c(O)c(NC(=S)NC(=O)c2cccnc2)c1	RORgamma inh 0.16µM, ELG1 repair inh 9.2µM, Gal4-VP16 FLuc 0.89µM
CCN(CC)S(=O)(=O)c1cccc(-c2nnc(SCc3nnc(-c4cccs4)o3)n2N)c1	RORgamma inh inconclusive, ELG1 repair inh 21µM
Cc1cccc(NC(=O)/C=C/c2ccc([N+](=O)[O-])s2)c1	B2AR arrestin inconclusive, RORgamma inh 6.3µM, ELG1 repair inh inconclusive, Gal4-VP16 FLuc 3.2µM
O=C(CCN1C(=O)/C(=C/c2ccccc2)SC1=S)NC1CCS(=O)(=O)C1 (stereo unspecified)	Gal4-VP16 FLuc inconclusive
COc1cc(NC(=O)Nc2cccc3cccnc23)cc(OC)c1OC	RORgamma inh inconclusive, Gal4-VP16 FLuc inconclusive
CCCN(C(=O)CSc1nnc2ccccn12)C1CCS(=O)(=O)C1 (stereo unspecified)	none (no result: RORgamma inh, Gal4-VP16 FLuc)
CCn1c(SCC(=O)Nc2ccc(Cl)cc2)nc2nc3c(cc2c1=O)CCCC3	RORgamma inh 14µM, ELG1 repair inh inconclusive, Gal4-VP16 FLuc 13µM
CC1CCCCC12NC(=O)N(CC(=O)NCc1ccco1)C2=O (stereo unspecified)	none (no result: RORgamma inh, Gal4-VP16 FLuc)
CC(CCc1ccco1)NC(=O)c1cc2c(-c3ccccc3F)nn(C)c2s1 (stereo unspecified)	RORgamma inh inconclusive, ELG1 repair inh 16µM
COc1ccc(CN2CCCN(C)CC2)c(OC)c1C	TSHR antagonist -119
Cn1c(SCC(=O)Nc2ccc3c(c2)OCCO3)nnc1-c1ccccn1	none
CCC(=O)Nc1ccc(-c2nc3ccccc3c(=O)o2)cc1	Gal4-VP16 FLuc 16µM
C#C[C@@]1(O)CC[C@@H]2[C@H]3CCC4=C/C(=N\O)CC[C@H]4[C@@H]3CC[C@]21CC	none (no result: TSHR antagonist, B2AR arrestin, ELG1 repair inh)
COc1ccccc1NC(=O)COC(=O)c1[nH]c(=O)[nH]c(=O)c1N	none (no result: RORgamma inh, Gal4-VP16 FLuc)
Cc1ccc2c(c1)nnn2C1CCN(CC(=O)c2ccc(Cl)cc2)CC1	none
CCN(CC(=O)NCc1ccc(Cl)cc1)C(=O)CSc1ccc(Br)cc1	RORgamma inh inconclusive
Cc1ccc2c(Cl)c(C(=O)N/N=C/c3cccn3C)sc2c1	RORgamma inh 1.3µM, ELG1 repair inh inconclusive, Gal4-VP16 FLuc 1.6µM
CCCC/C=C/[C@H](c1ccccc1)[C@H](CO)Cc1ccc2ccccc2c1	none (no result: TSHR antagonist, B2AR arrestin, ELG1 repair inh)
Cc1cnc(CNc2ccnc(-c3ccccc3C)n2)cn1	none (no result: TSHR antagonist, B2AR arrestin, ELG1 repair inh)
COc1cc(OC)cc(C(=O)NC(=S)NNC(=O)Cc2cccs2)c1	none
CC(C)CNC(=S)N(Cc1ccco1)Cc1cc2cc3c(cc2[nH]c1=O)OCCO3	ELG1 repair inh 10µM
CCOc1ccc(NS(=O)(=O)c2ccc(C(=O)NC3CCC(O)CC3)cc2)cc1 (stereo unspecified)	none (no result: TSHR antagonist, RORgamma inh, Gal4-VP16 FLuc)
CCCOc1ccc(C(=O)CCN2CCCCC2)cc1	RORgamma inh inconclusive, Gal4-VP16 FLuc 14µM
COC(=O)[C@@H](NC(=O)O[C@@H]1C(=O)c2cc(Br)ccc2O[C@H]1c1ccc2c(c1)OCO2)C(C)C	none (no result: TSHR antagonist, B2AR arrestin, ELG1 repair inh)
CCCCCC(CC)COC(=O)CC(C(=O)OCC(CC)CCCC)S(=O)(=O)O (stereo unspecified)	none (no result: TSHR antagonist, B2AR arrestin, ELG1 repair inh)
Cc1ccc2c(c1)nnn2C1CCN(S(=O)(=O)c2ccc(C(=O)N(C)C)cc2)CC1	ELG1 repair inh 18µM, Gal4-VP16 FLuc inconclusive
